Test results taken from PubChem BioAssay AID1117319 (Southern Research Institute, 2015).
Where “and” joins values, the source holds several entries; their conditions need not be identical. Equal entries are not always repeated. In all, about 260,000 compounds went through this assay and about 1,500 (0.58%) were called active. Another 5% or so got no clear call; they are omitted.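 The calls were made as follows: active = inhibition above a set limit at one or more doses, reproduced on every date tested; inconclusive = results disagree between test dates, or hit never tested in dose response; inactive = the rest.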 Only a sample is shown. Entries with a potency or affinity are not part of this list.

What follows are molecules tested against Virion infectivity factor (Human immunodeficiency virus type 1 group M subtype B (isolate BH10)) + Virion infectivity factor (Human immunodeficiency virus type 1 group M subtype B (isolate BRU/LAI)) + Virion infectivity factor (Human immunodeficiency virus type 1 group M subtype B (isolate PCV12)) + Virion infectivity factor (Human immunodeficiency virus type 1 group M subtype B (isolate HXB2)) + DNA dC->dU-editing enzyme APOBEC-3G (Homo sapiens) (UniProt P69720+P69721+P69722+P69723+Q9HC16) (assay: HIV-1 Vif–A3G interaction blockers – biochemical, TR-FRET, GST-Vif 1-94, biotin-A3G peptide, dose response retest, primary screen (AID 1117319;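 also: Vif residues 1-94 fused to GST binding biotinylated APOBEC3G peptide 110-148; 0% = full assay without inhibitor and 100% = GST in place of GST-Vif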)). Details: TR-FRET GST-Vif / biotin-A3G peptide binding; hits give high values.

inhibition, inactive:
CCOc1ccccc1NC(=O)CSc1n[nH]c(=O)n1-c1ccccc1 -11.6%
CCOC(=O)Nc1ccc2c(c1)OCO2 -0.36%
COC(=O)CNc1ccc2c(c1)OCO2 26.3%
Cn1c(CNC(=O)CNC(=O)c2cccc(F)c2)cc(=O)n(C)c1=O 1.22%
O=C1CC(N2CCSCC2)C(=O)N1c1cccc(Cl)c1 (stereo unspecified) 2.84%
N=C1/C(=C/c2ccco2)C(=O)N=C2SC(CC(=O)N3CCCC3)=NN12 22.9%
COc1ccc(/C=C2/C(=N)N3N=C(CC(=O)N4CCCC4)SC3=NC2=O)cc1 -6.36%
COc1ccc(CNC(=O)COC(=O)c2[nH]c(C)c(C(C)=O)c2C)cc1OC 7.14%
CN(c1ccc(OCC(=O)NC2CCC(O)CC2)cc1)S(=O)(=O)c1ccc(Cl)cc1 (stereo unspecified) -2.71%
O=c1cc(-c2ccccc2F)oc2ccccc12 17.5%
O=c1cc(-c2ccccc2Cl)oc2cc(O)cc(O)c12 -0.34%
O=c1[nH]c(=O)n(Cc2ccccc2)c2nc(-c3cccs3)n(CCO)c12 0.78%
Cc1ccc(S(=O)(=O)Cn2nnnc2C(CC(C)C)N2CCN(c3ccccc3)CC2)cc1 (stereo unspecified) -7.24%
Cc1ccc(S(=O)(=O)Cn2nnnc2C(CC(C)C)N2CCN(C(=O)c3ccco3)CC2)cc1 (stereo unspecified) 28%
COC(=O)CSc1ncnc2scc(-c3ccccc3)c12 13.7%
Cc1ccc2cccc(Oc3ncnc4scc(-c5ccccc5)c34)c2n1 -1.8%
COc1cc(C)cc2c1OC(c1ccccc1)CC2=O (stereo unspecified) -0.37%
COc1ccc(C2CC(=O)c3ccccc3O2)cc1 (stereo unspecified) 18.3%
O=c1c2cn[nH]c2[nH]c(=S)n1-c1ccccc1F -1.23%
CCC(C)NCCCOc1c(C)cc(C)cc1Br (stereo unspecified) -1.93%
COCC(=O)N(CCc1ccc(OC)cc1)Cc1nc2ccccc2c(=O)[nH]1 0.5%
CCC(CC)C(=O)N(CCc1ccc(OC)cc1)Cc1nc2ccccc2c(=O)[nH]1 -1.67%
O=C(CNC(=O)c1cccc(Cl)c1)NCC(c1cccs1)N1CCOCC1 (stereo unspecified) -8.67%
Cc1nnc2ccc(-c3cccc(NS(C)(=O)=O)c3)nn12 30.9%
CCCn1c(SC/C(O)=C(\C#N)c2nc3ccccc3[nH]2)n[nH]c1=O 8.52%
Cc1cc(C)n2c(SCC(O)=C(C#N)c3nc4ccccc4[nH]3)nnc2n1 -1.4%
O=C(Nc1ccc(Cl)cn1)C1CCN(S(=O)(=O)c2cccs2)CC1 2.8%
O=C(Nc1ccccn1)C1CCN(S(=O)(=O)c2cccs2)CC1 -2.3%
Cc1ccc(S(=O)(=O)NCC(=O)OC(C(=O)c2ccccc2)c2ccccc2)cc1 (stereo unspecified) 17.9%
CCCCN1C(=O)C(CC(=O)NCc2ccco2)CC(C(=O)N(CC)CC)=C1C (stereo unspecified) -1.7%
Cn1cc(C(=O)N/N=C/c2ccc(Br)c([N+](=O)[O-])c2)c2ccccc21 -0.7%
NC(=O)COC(=O)CNC(=O)c1ccc(Cl)cc1 -2.39%
Cc1ccc(C(=O)Nc2sc3c(c2C#N)CCCCC3)cc1C -3.7%
Cc1cccc(C(=O)Nc2sc3c(c2C#N)CCCCC3)c1 -5.88%
CC(C)(C)c1ccc(OCCC(=O)OCC(=O)Nc2ccc(N3CCOCC3)cc2)cc1 -3.5%
O=Nc1c(O)ccc2cc(S(=O)(=O)O)ccc12 24.3%
Nc1cc(S(=O)(=O)O)cc2ccc(S(=O)(=O)O)cc12 0.1%
O=P(c1ccccc1)(c1ccccc1)c1cc(S(=O)(=O)O)ccc1O 26.4%
O=C(O)c1cc(S(=O)(=O)O)ccc1O 9.92%
COc1ccc(C)cc1-n1c(C)cc(C=O)c1C -0.15%
c1ccc(Cn2ncc3ccccc32)cc1 23.7%
Cc1cc([N+](=O)[O-])nn1CC(=O)N/N=C/c1ccccc1Br -3.16%
Cc1cc(NS(=O)(=O)c2ccc(NC(=O)Cc3cccs3)cc2)no1 -3.09%
Cc1nc2ccc(NC(=O)Cc3ccccc3F)cc2s1 13.4%
O=C(Cc1cccs1)Nc1ccc(S(=O)(=O)Nc2ncccn2)cc1 26.2%
COC(=O)c1ccc(C(=O)OC)c(NC(=O)CCC(=O)O)c1 17.1%
Cc1cc(NC(=O)CCCC(=O)NCc2cccs2)no1 10.9%
Cc1nc2ccc(NC(=O)Cc3ccsc3)cc2s1 -2.69%
Cc1ccnc(NS(=O)(=O)c2ccc(NC(=O)Cc3ccccc3)cc2)n1 4.16%
COC(=O)c1cc(OC)c(OC)cc1NC(=O)Cc1cccs1 10.3%
COc1ccc(OC)c(-c2nc(C(N)=O)c3[nH]c(=O)n(-c4ccc(F)cc4)c3n2)c1 -0.73%
NNC(=O)c1nc(-c2cccc(-n3cccc3)c2)no1 2.13%
CC(=O)Nc1ccc(C(=O)COC(=O)CCc2ccccc2)c(F)c1 -7.82%
FC(F)(F)c1cnc(-n2cc[nH]c2=S)c(Cl)c1 -3.85%
CCCCN=C1NC(=O)C(CC(=O)NCCc2ccc(OC)cc2)S1 (stereo unspecified) 21.5%
CCOc1ncccc1C(=O)NCCN1C(=O)S/C(=C/c2cccs2)C1=O 17.3%
Cc1nc(Nc2ccccc2)c2oc3ccc(Cl)cc3c2n1 -10.6%
Cc1ccc(-c2cc(C(=O)Nc3ccccc3C)c3ccccc3n2)o1 0.87%
Cc1ccc(NC(=O)c2cc(-c3ccc(C)o3)nc3ccccc23)cc1 20.7%
CCc1c(C(=O)OC)nnc2cc(C)nn12 -2.39%
COc1ccc(SCC(=O)Nc2ccc(N3CCN(C)CC3)c(F)c2)cc1 -1.67%
CNC(=O)COC(=O)c1[nH]c(C)c(C(C)=O)c1C 1.68%
CC(=O)c1c(C)[nH]c(C(=O)OCC(=O)NCC(C)C)c1C -6.38%
CCOC(=O)c1c(C)[nH]c(C(=O)OCC(=O)N2CCN(S(=O)(=O)c3ccc(C)cc3C)CC2)c1C -6.76%
Cc1[nH]ccc(=O)c1Oc1ncc(C(F)(F)F)cc1Cl -2.35%
Cc1ccc(-c2nn(Cc3ccccc3)cc2/C=C/C(=O)O)cc1C -3.26%
COc1ccc(OC)c(C(c2nnnn2C2CCCC2)N2CCN(c3ccccc3F)CC2)c1 (stereo unspecified) -6.38% and 2.54%
COc1ccc(C)cc1NC(=O)C(C)N(c1ccc(C)cc1)S(C)(=O)=O (stereo unspecified) -0.78%
CCC(CC)C(=O)N1CC(=O)Nc2ccc(F)cc2C1c1ccccc1 (stereo unspecified) -0.74%
CC(/C=C1\SC(=S)N(CC(=O)N2CCN(c3ccccc3)CC2)C1=O)=C\c1ccccc1 25.6%
O=C1/C(=C\c2ccc(O)cc2)SC(=S)N1c1cccnc1 1.44%
O=C(O)CN1C(=O)/C(=C\C(Br)=C\c2ccccc2)SC1=S 8.8%
COc1ccc(CCN2C(=O)/C(=C\c3ccco3)SC2=S)cc1OC 0.31%
COc1cc(/C=C2\SC(=N)N(c3ccc4c(c3)OCO4)C2=O)cc(OC)c1O 2.68%
N=C1S/C(=C\c2cccc3ccccc23)C(=O)N1c1ccc(F)cc1 -3.83%
COc1cccc(/C=C2\SC(=S)N(c3cccnc3)C2=O)c1OC -3.12%
Cc1ccc(N2C(=O)/C(=C/c3ccco3)SC2=S)cc1 -7.25%
C[C@H](O)[C@@H]1C(=O)N2CCc3ccc(N4CCOCC4)cc3[C@@H]2C[C@@H]1N(C)S(=O)(=O)c1ccccc1 -8.52%
CN1C(=O)C(N=Nc2ccccc2C(=O)O)N(C)C1=S (stereo unspecified) 30.3%
Cc1ccc(SCC(=O)N(C)CC(=O)Nc2cccc(F)c2)cc1 0.72%
COc1cccc(-n2c(SC)nnc2-c2cnccn2)c1 -0.18%
CCN(CC(=O)Nc1cc(Cl)ccc1C)C(=O)c1ccc2c(=O)n3c(nc2c1)CCC3 2.7%
CN(C)Cc1cn(CCC(=O)O)c2ccccc12 -3.96%
O=C1OC/C(=C(/O)c2ccc(Cl)cc2)C1=O -8.18%
O=C1/C(=C/c2cccs2)SC(=S)N1c1ccccc1 -6.53%
Cc1ccc(/C=C2\SC(=S)N(Cc3ccccc3)C2=O)o1 29.5%
Cc1ccc(/C=C2\SC(=S)N(c3cccnc3)C2=O)cc1 21.1%
Cc1cccc(N2C(=O)/C(=C/c3cccnc3)SC2=S)c1 -1.54%
O=C1/C(=C/c2cccnc2)SC(=S)N1c1ccccc1 8.11%
O=C(O)c1ccc(/C=C2/SC(=S)N(Cc3ccccc3)C2=O)cc1 -0.52%
Cc1nn(C)c(C(=O)NNC(=S)Nc2ccc(F)cc2)c1[N+](=O)[O-] -3.65%
CCn1cnc2cc(NC(=O)c3ccc(C)cc3)ccc21 -2%
COCCn1c(SCC(=O)N2CCCc3ccccc32)nc2cccnc21 -1.26%
C/C(=N\S(=O)(=O)c1ccc(C)cc1)NC(=S)Nc1ccccc1 -0.88%
Cc1ccsc1C(=O)OCC(=O)Nc1cccc(S(=O)(=O)N2CCOCC2)c1 2.2%
Cc1cc(C(=O)OC(C)C(=O)NC2CCCCC2C)c2ccccc2n1 (stereo unspecified) -2.6%
